Reference: PubChem BioAssay
Values joined by “and” are separate entries in the source; they are usually repeats but may differ in a detail not shown here. Identical values can stand only once. Results filed as inconclusive are left out. Active and inactive are the calls of the source.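 Rule for the calls, unless noted: active = response below a set limit, under 55% cells CD8-positive and vesicle-bound, and CD8 cells' 90th-percentile brightness under 279; inactive = the rest.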

How the values were obtained:
[1] = yeast TOR pathway RPL19A-GFP modulators, primary screen, cell-based, S. cerevisiae, multiplex flow cytometry (AID 1862; in the data active = percent of DMSO control GFP below about 86%;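 note: lower values mimic rapamycin by blocking the RPL19A rise seen in DMSO cells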); conditions: S. cerevisiae RPL19A-GFP strain, flow cytometry fluorescence, 3 h; at 10 µM; stronger effect = lower value
[2] = modulators of MEP2-GFP levels in yeast, primary screen, S. cerevisiae, multiplex flow cytometry (AID 1867;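 active = GFP response, as percent of the DMSO control, above the screen-wide mean plus 3 SD, about 139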;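 note: median GFP channel fluorescence of barcode-gated MEP2-GFP cells measured by flow cytometry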); conditions: S. cerevisiae MEP2-GFP strain, 3 h, at 10 µM, stronger effect = higher value, 100% means same as DMSO wells
[3] = modulators of CIT2-GFP expression in yeast, primary screen, S. cerevisiae, GFP fusion, multiplex flow cytometry (AID 1870;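 active = percent response above a set limit, the screen-wide mean plus 3 SD, cut at about 130% in these data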;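 note: barcoded CIT2-GFP strain pooled with four other GFP strains with rapamycin as positive control; median GFP fluorescence per well over plate mean of DMSO wells so 100% = DMSO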); conditions: 3 h, at 10 µM, stronger effect = higher value
[4] = modulators of LAP4-GFP expression in yeast, primary screen, S. cerevisiae, multiplex flow cytometry (AID 1873;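 active = GFP signal, as percent of the solvent control, above the screen mean plus 3 SD, about 149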); conditions: 3 h, at 10 µM, stronger effect = higher value
[5] = modulators of AGP1-GFP expression in yeast TOR pathway, primary screen, cell-based, multiplex flow cytometry, S. cerevisiae (AID 1887;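 active = GFP signal above the screen-wide mean plus 3 SD, that is over about 124.5% of the solvent control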;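 note: AGP1-GFP fusion strain of S. cerevisiae within a five-strain barcoded multiplex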); conditions: 3 h, at 10 µM, stronger effect = higher value
[6] = inhibitors of CD8+ T cell-vesicle binding, pilot screen, LFA-1/ICAM-1 modulator project, MLPCN validation set, flow cytometry (AID 2523); conditions: 2C mouse CD8+ T cells, at 7 µM, stronger effect = lower value; double positive events: measured here: CD8+/vesicle+ event percentage;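 for vesicle binding response: mean PE anti-B7-1 fluorescence of CD8+ cells relative to row control; 100% = QL9-loaded vesicles with DMSO vehicle in the same plate row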
[7] = biological target: Integrin beta-1 (Homo sapiens) + Integrin alpha-4 (Homo sapiens) (UniProt P13612+P05556); test: inhibition of HUTS-21 binding to VLA-4, pilot screen, VLA-4 allosteric modulator project, U937 cells, HUTS-21 mAb, flow cytometry, validation set (AID 2674;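 active = inhibition above 50%, about 3 SD of the validation set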;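 note: antibody binding induced by the VLA-4 ligand LDV present at three times its Kd; 0% = LDV ligand with antibody and no compound and 100% = antibody without LDV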); conditions: HUTS-21 LIBS mAb binding, at 6.7 µM, stronger effect = higher value, binding induced by LDV ligand
Sequence of Integrin beta-1 (Homo sapiens) + Integrin alpha-4 (Homo sapiens) (P05556 whole entry, looked up): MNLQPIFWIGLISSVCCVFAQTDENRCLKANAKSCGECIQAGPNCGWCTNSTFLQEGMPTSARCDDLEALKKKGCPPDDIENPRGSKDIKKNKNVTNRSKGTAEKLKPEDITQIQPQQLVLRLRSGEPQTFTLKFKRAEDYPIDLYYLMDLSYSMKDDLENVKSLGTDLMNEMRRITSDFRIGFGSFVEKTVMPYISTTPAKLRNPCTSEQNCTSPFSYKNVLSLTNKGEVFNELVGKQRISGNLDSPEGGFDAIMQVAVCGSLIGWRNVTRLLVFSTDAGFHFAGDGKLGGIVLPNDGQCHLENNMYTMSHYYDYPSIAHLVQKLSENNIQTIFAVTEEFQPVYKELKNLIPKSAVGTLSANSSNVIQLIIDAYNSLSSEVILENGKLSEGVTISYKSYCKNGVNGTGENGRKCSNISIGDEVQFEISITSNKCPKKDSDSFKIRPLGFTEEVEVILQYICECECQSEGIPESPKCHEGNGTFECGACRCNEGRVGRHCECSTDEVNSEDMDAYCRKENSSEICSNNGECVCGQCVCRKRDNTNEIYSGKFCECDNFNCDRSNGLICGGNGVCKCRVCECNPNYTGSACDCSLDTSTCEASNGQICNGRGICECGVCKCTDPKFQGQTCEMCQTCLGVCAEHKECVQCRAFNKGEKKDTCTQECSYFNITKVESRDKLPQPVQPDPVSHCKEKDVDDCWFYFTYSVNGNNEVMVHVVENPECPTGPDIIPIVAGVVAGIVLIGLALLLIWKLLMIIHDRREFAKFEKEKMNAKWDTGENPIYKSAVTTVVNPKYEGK
Sequence of Integrin beta-1 (Homo sapiens) + Integrin alpha-4 (Homo sapiens) (P13612 whole entry, looked up): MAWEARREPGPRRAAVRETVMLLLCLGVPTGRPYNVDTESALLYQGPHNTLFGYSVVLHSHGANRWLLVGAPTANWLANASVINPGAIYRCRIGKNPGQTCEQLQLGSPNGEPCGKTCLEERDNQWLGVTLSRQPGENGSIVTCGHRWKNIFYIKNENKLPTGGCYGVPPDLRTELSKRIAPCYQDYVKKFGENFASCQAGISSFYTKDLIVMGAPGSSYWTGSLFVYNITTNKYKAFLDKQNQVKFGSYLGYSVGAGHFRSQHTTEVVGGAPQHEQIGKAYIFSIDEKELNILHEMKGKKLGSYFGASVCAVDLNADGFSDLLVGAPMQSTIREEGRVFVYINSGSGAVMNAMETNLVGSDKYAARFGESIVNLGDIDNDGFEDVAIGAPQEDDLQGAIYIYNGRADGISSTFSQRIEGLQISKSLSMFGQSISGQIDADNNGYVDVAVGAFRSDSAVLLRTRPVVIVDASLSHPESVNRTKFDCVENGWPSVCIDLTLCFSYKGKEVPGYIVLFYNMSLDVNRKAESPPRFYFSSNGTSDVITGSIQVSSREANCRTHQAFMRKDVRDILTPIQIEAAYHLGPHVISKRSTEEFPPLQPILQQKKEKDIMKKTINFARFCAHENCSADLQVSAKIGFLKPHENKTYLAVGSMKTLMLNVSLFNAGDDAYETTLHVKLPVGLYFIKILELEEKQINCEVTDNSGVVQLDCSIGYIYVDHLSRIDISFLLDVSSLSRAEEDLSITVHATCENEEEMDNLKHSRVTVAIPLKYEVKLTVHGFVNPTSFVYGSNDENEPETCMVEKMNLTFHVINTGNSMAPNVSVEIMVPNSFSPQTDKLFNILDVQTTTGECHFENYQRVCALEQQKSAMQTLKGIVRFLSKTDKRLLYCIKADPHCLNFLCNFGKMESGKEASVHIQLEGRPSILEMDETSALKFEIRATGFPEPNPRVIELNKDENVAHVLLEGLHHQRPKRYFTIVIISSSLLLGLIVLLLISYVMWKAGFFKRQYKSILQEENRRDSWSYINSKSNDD

[8] = superoxide lowering in aged yeast cells, pilot screen, validation compound set (AID 2706;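 active = superoxide response below 65% of plate, a cut near 3 SD across the whole screen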;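 note: yeast exposed to compound for one week at 30 degrees C before staining; 100% = mean of all compound wells on the same plate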); conditions: S. cerevisiae aging, superoxide DHE fluorescence; at 10 µM; stronger effect = lower value
[9] = biological target: Beta-adrenergic receptor kinase 1 (Homo sapiens) (UniProt P25098); test: GRK2 binders displacing RNA aptamer, biochemical, validation, human GRK2, bead flow cytometry (AID 488806;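 active = aptamer binding inhibition above 30%, about 3 SD of noise from non-fluorescent compounds; inactive = inhibition at or below 30%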); conditions: bead-bound GRK2, FAM-aptamer displacement, at 10 µM, stronger effect = higher value
Sequence of Beta-adrenergic receptor kinase 1 (Homo sapiens) (P25098 whole entry, looked up): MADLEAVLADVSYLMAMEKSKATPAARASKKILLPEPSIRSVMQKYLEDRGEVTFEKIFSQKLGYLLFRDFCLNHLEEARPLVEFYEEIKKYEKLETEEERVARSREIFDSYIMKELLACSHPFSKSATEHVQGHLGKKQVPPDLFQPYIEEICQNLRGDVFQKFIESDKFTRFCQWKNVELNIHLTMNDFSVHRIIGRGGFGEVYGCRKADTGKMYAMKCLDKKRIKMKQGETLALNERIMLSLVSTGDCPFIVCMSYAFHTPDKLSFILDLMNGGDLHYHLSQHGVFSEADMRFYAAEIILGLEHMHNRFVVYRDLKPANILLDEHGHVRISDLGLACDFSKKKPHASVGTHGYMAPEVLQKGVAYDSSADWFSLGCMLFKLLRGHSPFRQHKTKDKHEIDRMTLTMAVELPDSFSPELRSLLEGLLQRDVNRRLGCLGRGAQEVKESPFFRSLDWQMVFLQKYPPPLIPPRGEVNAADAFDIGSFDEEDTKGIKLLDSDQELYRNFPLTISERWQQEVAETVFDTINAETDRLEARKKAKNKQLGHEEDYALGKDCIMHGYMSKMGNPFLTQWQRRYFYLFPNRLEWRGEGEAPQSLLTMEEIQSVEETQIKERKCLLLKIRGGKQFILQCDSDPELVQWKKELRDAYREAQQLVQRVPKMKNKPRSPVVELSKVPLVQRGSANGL

[10] = biological target: Beta-2 adrenergic receptor (Homo sapiens) (UniProt P07550); test: beta2AR agonists driving receptor internalization, pilot screen, cell-based, FAP fluorogen, flow cytometry, validation set (AID 504459;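 active = percent response above 42, roughly 3 SD of non-fluorescent test compounds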;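 note: agonist-driven loss of surface beta2AR via internalization measured by FAP dye flow cytometry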); conditions: Am2.2-beta2AR cells, FAP surface receptor flow cytometry; at 10 µM; stronger effect = higher value
Sequence of Beta-2 adrenergic receptor (Homo sapiens) (P07550 whole entry, looked up): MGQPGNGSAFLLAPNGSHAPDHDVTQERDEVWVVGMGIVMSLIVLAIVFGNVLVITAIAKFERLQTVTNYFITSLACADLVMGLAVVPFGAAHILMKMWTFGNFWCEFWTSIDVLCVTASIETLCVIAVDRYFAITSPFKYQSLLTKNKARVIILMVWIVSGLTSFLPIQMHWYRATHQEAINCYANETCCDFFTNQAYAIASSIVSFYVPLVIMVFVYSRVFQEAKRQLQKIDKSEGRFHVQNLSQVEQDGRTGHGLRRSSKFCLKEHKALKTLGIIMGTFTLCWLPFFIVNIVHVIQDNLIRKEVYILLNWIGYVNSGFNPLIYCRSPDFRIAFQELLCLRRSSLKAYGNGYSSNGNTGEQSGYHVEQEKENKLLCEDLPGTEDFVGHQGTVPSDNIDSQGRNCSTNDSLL

[11] = biological target: AP-2 complex subunit beta (Homo sapiens) (UniProt P63010); test: inhibitors of arrestin peptide binding to AP2, pilot screen, biochemical, validation set, GST-AP2 beads, flow cytometry (AID 504541;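 active = inhibition above 54%, about 3 SD of non-fluorescent compounds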;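 note: AP2 carries R879A mutation and is captured from E. coli lysate; bead-bound FITC arrestin peptide fluorescence measuring arrestin peptide binding to AP2; 0% = DMSO wells and 100% = excess unlabeled arrestin peptide control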); conditions: FITC arrestin peptide, at 10 µM, stronger effect = higher value, AP2 beta2 appendage fragment, R879A mutant
Sequence of AP-2 complex subunit beta (Homo sapiens) (P63010 whole entry, looked up, the tested form may be a part, one chain of several): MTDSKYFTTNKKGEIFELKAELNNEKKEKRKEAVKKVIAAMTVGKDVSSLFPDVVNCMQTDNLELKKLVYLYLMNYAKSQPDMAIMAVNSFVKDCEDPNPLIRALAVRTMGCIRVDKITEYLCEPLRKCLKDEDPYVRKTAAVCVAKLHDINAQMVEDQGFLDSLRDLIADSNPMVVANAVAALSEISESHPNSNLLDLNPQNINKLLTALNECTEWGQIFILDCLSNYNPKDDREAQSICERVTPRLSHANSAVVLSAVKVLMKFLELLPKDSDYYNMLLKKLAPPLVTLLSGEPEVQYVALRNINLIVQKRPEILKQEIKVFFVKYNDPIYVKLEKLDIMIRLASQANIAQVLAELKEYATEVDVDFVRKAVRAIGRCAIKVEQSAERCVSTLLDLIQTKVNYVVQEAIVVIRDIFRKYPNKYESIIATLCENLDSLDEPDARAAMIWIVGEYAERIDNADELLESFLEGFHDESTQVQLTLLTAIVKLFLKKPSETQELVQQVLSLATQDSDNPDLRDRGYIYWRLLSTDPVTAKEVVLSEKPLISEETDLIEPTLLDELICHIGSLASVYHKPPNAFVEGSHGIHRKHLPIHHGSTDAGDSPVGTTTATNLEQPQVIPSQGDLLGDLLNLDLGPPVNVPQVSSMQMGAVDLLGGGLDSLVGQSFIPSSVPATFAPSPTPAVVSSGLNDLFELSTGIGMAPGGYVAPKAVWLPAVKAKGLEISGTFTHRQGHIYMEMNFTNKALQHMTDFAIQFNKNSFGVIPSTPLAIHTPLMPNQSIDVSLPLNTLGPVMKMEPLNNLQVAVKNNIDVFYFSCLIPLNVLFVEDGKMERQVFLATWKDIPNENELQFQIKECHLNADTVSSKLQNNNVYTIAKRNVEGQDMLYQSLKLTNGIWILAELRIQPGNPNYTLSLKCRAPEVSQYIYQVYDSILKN

[12] = yeast V-ATPase proton transport modulators, S. cerevisiae, pHLuorin, HTS validation (AID 504600; in the data active = response above about 15%;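 note: plate controls were DMSO for no effect and reference compound for full effect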); conditions: S. cerevisiae pHLuorin cytosolic pH, at 10 µM, stronger effect = higher value
[13] = system: anti-desmoglein-3 scFv antibody binding to human DSG3; test: inhibitors of anti-DSG3 scFv binding to DSG3, pilot screen, biochemical, validation compound set, bead-based, flow cytometry (AID 588368;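 active = binding below the plate cutoff, the plate median minus 3 SD, with a reading above zero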;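 note: signal is the median channel fluorescence of bead-bound GFP antibody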); conditions: Protein G beads, DSG3-Fc, scFv-GFP binding, at 10 µM, stronger effect = lower value
[14] = inhibitors of fungal efflux pumps CDR1, CDR2, MDR1, pilot screen, validation compound set, multiplex, phenotypic (AID 588506;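 active = efflux inhibition above 0.42, the validation set average plus 4 SD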;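 note: Nile Red retained in cells so higher fluorescence means more efflux inhibition; 0 = negative control wells and 1 = enniatin B 25 µM full block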); conditions: S. cerevisiae pump-expressing triplex, Nile Red efflux flow cytometry; at 10 µM; stronger effect = higher value; the pumps come from Candida albicans
[15] = biological target: ATP-binding cassette sub-family B member 6 (Homo sapiens) (UniProt Q9NP58); test: ABCB6 transporter inhibitors, pilot screen, K562-ABCB6 cells, flow cytometry, validation set (AID 588550;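 active = inhibition above the screen-wide mean plus 3 SD, about 51%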;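 note: 0% = DMSO wells and 100% = benzethonium chloride 70 µM positive control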); conditions: K562-ABCB6 porphyrin accumulation, 1 h, at 10 µM, stronger effect = higher value
Sequence of ATP-binding cassette sub-family B member 6 (Homo sapiens) (Q9NP58 whole entry, looked up): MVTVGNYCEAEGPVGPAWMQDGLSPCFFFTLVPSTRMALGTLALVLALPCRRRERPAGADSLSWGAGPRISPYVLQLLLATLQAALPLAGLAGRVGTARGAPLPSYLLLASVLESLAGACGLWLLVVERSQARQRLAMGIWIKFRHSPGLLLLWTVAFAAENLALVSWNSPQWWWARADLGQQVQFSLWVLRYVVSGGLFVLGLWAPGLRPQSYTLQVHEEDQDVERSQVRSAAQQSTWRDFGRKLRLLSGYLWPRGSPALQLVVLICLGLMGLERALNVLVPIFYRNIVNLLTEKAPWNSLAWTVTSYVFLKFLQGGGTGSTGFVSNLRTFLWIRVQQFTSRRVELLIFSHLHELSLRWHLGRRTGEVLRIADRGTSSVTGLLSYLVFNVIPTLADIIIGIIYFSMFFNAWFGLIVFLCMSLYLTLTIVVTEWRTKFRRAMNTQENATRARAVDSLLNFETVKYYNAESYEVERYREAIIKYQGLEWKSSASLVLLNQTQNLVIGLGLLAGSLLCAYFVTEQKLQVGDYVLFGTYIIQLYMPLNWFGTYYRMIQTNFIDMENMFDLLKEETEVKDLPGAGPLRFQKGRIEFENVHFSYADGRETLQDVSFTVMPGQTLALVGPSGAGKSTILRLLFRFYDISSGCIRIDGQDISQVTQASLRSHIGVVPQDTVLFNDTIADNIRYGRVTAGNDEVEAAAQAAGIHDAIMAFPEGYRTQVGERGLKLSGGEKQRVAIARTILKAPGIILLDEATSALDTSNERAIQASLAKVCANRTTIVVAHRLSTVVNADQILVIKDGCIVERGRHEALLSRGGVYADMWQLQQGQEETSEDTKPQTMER

[16] = promoters of myeloid differentiation in arrested cells, primary screen, cell-based, GFP/MAC1 double positive, flow cytometry, validation set (AID 588685;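 active = differentiation response of at least 50%, scaled between solvent and reference control, from cells with both markers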;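 note: compound exposure lasts four days before antibody staining and flow analysis; 0% = DMSO wells and 100% = 5 µM fulvestrant positive control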); conditions: ER-HoxA9 marrow cells, stronger effect = higher value, normalized: vehicle 0, fulvestrant 100

SMILES | percent of DMSO control GFP [1] | GFP response vs DMSO [2] | percent response of DMSO control [3] | GFP response vs DMSO [4] | GFP response, % of DMSO [5] | double positive events [6] | vesicle binding response [6] | inhibition [7] | superoxide response (% of plate) [8] | aptamer binding inhibition [9] | response [10] | inhibition [11] | response [12] | binding (% of control) [13] | efflux inhibition (fraction of control) [14] | inhibition [15] | differentiation response [16]
COc1cc2nc(N3CCN(C(=O)C4CCCO4)CC3)nc(N)c2cc1OC (stereo not given) | 102% (inactive) | 106% (inactive) | 95.5% (inactive) | 92.6% (inactive) | 94% (inactive) | 55.7% and 64.6% | 197% (inactive) and 148% (inactive) | 1.62% (inactive) and 5.61% (inactive) | 98% (inactive) and 91.7% (inactive) | -3% (inactive) and 5% (inactive) | 20.9% (inactive) | 8.12% (inactive) and -5.62% (inactive) | -29.6% (inactive) and 2.76% (inactive) | 109% (inactive) and 107% (inactive) | -0.39 (inactive) and -0.33 (inactive) | 7% (inactive) and -13% (inactive) | 22.4% (inactive) and 10.1% (inactive)
Nc1nc2c(nc(SCc3ccccc3Br)n2C2OC(CO)C(O)C2O)c(=O)[nH]1 (stereo not given) | 102% (inactive) | 97.4% (inactive) | 101% (inactive) | 108% (inactive) | 101% (inactive) | 62.7% | 50.1% (inactive) | -1.79% (inactive) | 94.9% (inactive) | 0% (inactive) | 17.9% (inactive) | 26.3% (inactive) | -4.55% (inactive) | 90.9% (inactive) | 0.12 (inactive) | 1% (inactive) | -23.2% (inactive)
CCOC(=O)C1=C(C)N[C@@]2(O)c3ccccc3C(=O)[C@@]12O | 102% (inactive) | 106% (inactive) | 106% (inactive) | 92.2% (inactive) | 98.5% (inactive) | 65.1% | 254% (inactive) | -7.25% (inactive) | 96.8% (inactive) | 1% (inactive) | -1.07% (inactive) | 12.9% (inactive) | 13% (inactive) | 99.3% (inactive) | -0.21 (inactive) | 6% (inactive) | -21.6% (inactive)
COc1ccc(CC(=O)Nc2cccc(C(=O)Nc3ccccc3C(=O)O)c2)cc1OC | 103% (inactive) | 102% (inactive) | 96.4% (inactive) | 103% (inactive) | 108% (inactive) | 61.5% | 181% (inactive) | 6.55% (inactive) | 108% (inactive) | 6% (inactive) | -21.7% (inactive) | -0.19% (inactive) | 2.28% (inactive) | 99.7% (inactive) | 0 (inactive) | 8% (inactive) | 26.5% (inactive)
O=C(O)CP(=O)(O)O | 97.2% (inactive) | 105% (inactive) | 93.4% (inactive) | 105% (inactive) | 96.8% (inactive) | 66.7% | 206% (inactive) | 11% (inactive) | 99% (inactive) | 6% (inactive) | 6.2% (inactive) | 3.17% (inactive) | -1.85% (inactive) | 105% (inactive) | 0.03 (inactive) | 16% (inactive) | -4.57% (inactive)
O=C(O)CCCc1ccccc1 | 104% (inactive) | 96.2% (inactive) | 115% (inactive) | 76.9% (inactive) | 99.7% (inactive) | 61.7% | 264% (inactive) | -4.6% (inactive) | 107% (inactive) | 5% (inactive) | -7.69% (inactive) | -6% (inactive) | 2.2% (inactive) | 96.1% (inactive) | 0.02 (inactive) | 19% (inactive) | 0.24% (inactive)
COc1ccc2c(=O)c(-c3cnn(-c4ccccc4)c3)c(C)oc2c1 | 102% (inactive) | 101% (inactive) | 99.6% (inactive) | 115% (inactive) | 109% (inactive) | 58.6% | 153% (inactive) | -2.82% (inactive) | 91.1% (inactive) | 4% (inactive) | -30.2% (inactive) | 7% (inactive) | 1.88% (inactive) | 103% (inactive) | -0.13 (inactive) | -336% (inactive) | -0.06% (inactive)
O=C(CS(=O)(=O)Cc1ccccc1)NCc1ccc2c(c1)OCO2 | 88% (inactive) | 123% (inactive) | 88.6% (inactive) | 81.4% (inactive) | 95.2% (inactive) | 63.3% | 123% (inactive) | -3.24% (inactive) | 92% (inactive) | 1% (inactive) | -3.4% (inactive) | -1.72% (inactive) | -0.1% (inactive) | 104% (inactive) | -0.24 (inactive) | -87% (inactive) | 5.73% (inactive)
C[C@@H]1CCC[C@H](C)N1NC(=O)c1ccc(Cl)c(S(N)(=O)=O)c1 | 105% (inactive) | 106% (inactive) | 107% (inactive) | 110% (inactive) | 113% (inactive) | 61.3% | 165% (inactive) | 4.27% (inactive) | 91.8% (inactive) | -2% (inactive) | 6.03% (inactive) | 2.8% (inactive) | 1.78% (inactive) | 105% (inactive) | 0.5 (active) | -5% (inactive) | -8.96% (inactive)
CC(=O)N1CCN(c2ccc(NC(=O)/C=C/c3ccccc3)cc2)CC1 | 103% (inactive) | 98.7% (inactive) | 105% (inactive) | 100% (inactive) | 108% (inactive) | 63.1% | 168% (inactive) | 2.93% (inactive) | 76% (inactive) | -3% (inactive) | 3.43% (inactive) | -6.59% (inactive) | 3.19% (inactive) | 107% (inactive) | 0.39 (inactive) | -1% (inactive) | -11.9% (inactive)
